Assay results taken from PubChem BioAssay AID504660 (National Center for Advancing Translational Sciences (NCATS), 2011).
Hit rate of the full screen: of about 360,000 compounds, about 3,700 (1%) were called active. Cut-off read from the data, not from the text of the source: active = activation above about 30%; inactive = the rest. What follows is part of a selection rich in actives, with near analogues and random picks from the rest.

molecular target: D(1A) dopamine receptor (Homo sapiens) (UniProt P21728); assay: Allosteric Agonists of the Human D1 Dopamine Receptor: qHTS; details: HEK293 T-REx D1 cells, calcium flux, agonist mode; at 2 µM; hits give high values; note: 0% is about no effect
Description: NIH Chemical Genomics Center [NCGC] NIH Molecular Libraries Probe Centers Network [MLPCN] MLPCN Grant: NS064831-01 Assay Submitter (PI): David Sibley Dopamine receptors (DARs) are involved in the etiology and/or therapy of a number of neuropsychiatric and endocrine disorders. For instance, all receptor-based antiparkinsonian drugs work via stimulating the D1 DAR subtype whereas all FDA-approved antipsychotic agents are antagonists of this receptor. […] There are three different types of allosteric modulators that we are seeking, two of which will stimulate or augment receptor signaling, allosteric agonists and potentiators, while the third, allosteric antagonists, will attenuate receptor signaling. The present primary screening assay measures compound agonism by tracking calcium flux in a […], inducible Hek293 Trex D1 cell line.
Freshly passaged cells are plated in 1536 well black, clear bottom plates at a density of 4000 cells/well in 3 ul of complete media containing 1x tetracycline inducer. After an overnight incubation at […] in 5% CO2, cells are loaded with 2 ul of the no wash Calcium Assay Kit (ABD Bioquest) and incubated at room temperature for 30 to 90 minutes. Agonist read: A 10 cycle (1 second/cycle) baseline measurement is taken and then the FDSS online 1536 pintool delivers 23 nl of compound library (as well as dopamine controls) to the plate. The plate is measured for kinetically at 1 cycle/sec for 180 seconds and is considered to be the agonist portion of the assay (eg, compounds which activate a positive calcium response during this portion are flagged as potential agonists). Following the 180 second read, 1 ul of either an EC20 (positive modulation assay) or EC80 (negative modulation assay) is delivered by an onboard pipette head. Measurements are taken kinetically for an additional 180 seconds.

Sequence of D(1A) dopamine receptor (Homo sapiens) (P21728 whole entry, looked up): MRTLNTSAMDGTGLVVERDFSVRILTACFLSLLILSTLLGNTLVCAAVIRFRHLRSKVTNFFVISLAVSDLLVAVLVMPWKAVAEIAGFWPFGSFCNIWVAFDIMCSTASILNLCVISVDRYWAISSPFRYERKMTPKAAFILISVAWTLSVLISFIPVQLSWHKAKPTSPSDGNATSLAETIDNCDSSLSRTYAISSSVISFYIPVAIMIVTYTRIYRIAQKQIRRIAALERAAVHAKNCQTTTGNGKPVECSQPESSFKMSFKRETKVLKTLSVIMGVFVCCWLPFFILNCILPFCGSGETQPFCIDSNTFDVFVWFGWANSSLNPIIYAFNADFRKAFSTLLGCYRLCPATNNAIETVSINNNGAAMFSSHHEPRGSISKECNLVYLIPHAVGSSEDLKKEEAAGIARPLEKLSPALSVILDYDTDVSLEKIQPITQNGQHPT

activation, active:
O=C(NCc1cc(C(F)(F)F)cc(C(F)(F)F)c1)C1CC(c2cccc(F)c2)=NO1 (stereo not given) 44.2%
Cc1cccc(-c2nc(CS(=O)CC(=O)NC(C)CCc3ccccc3)c(C)o2)c1 (stereo not given) 33.5%
Cc1cc2nc3c(=O)n(Cc4ccccc4)c(=O)[nH]c3nc2cc1N 368%
Cc1ccc2nc(/C(C#N)=C/c3ccc(-c4ccc(C(=O)OC(C)C)cc4)o3)[nH]c2c1 165%
O=C(O)C(c1ccccc1)N1C(=O)/C(=C\c2ccc(-c3cccc(Cl)c3)o2)SC1=S (stereo not given) 33.5%
Cc1cc(C)c2nc3nc(C)cc(C)c3c(N)c2c1 31%
NS(=O)(=O)c1ccc(NC(=O)COC(=O)c2c3c(nc4ccccc24)/C(=C\c2ccc4c(c2)OCO4)CCC3)cc1 59.4%
CC(=O)c1cc(NC(=O)c2ccccc2)c(=O)oc1/C=C/N(C)C 30.3%
Cc1onc(-c2ccccc2)c1C(=O)NNC(=S)NC(=O)c1ccc(F)cc1 61.1%
Cc1cc(C)c(/C=C2\C(=O)Nc3ccccc32)[nH]1 92.6%
Cn1nnnc1SCCCNCc1cccc(OCc2ccc(Cl)cc2)c1 74.4%
CCc1cccc(C)c1Nc1c(-c2ccc(N(C)C)cc2)nc2ncccn12 51.7%
c1ccc(C2CNCc3c2ccc2ccccc32)cc1 (stereo not given) 45.9%
CCCCCCc1cc2cc(-c3nnc(-c4ccccc4)o3)c(=O)oc2cc1O 297%
CC(Oc1ccc2ccccc2c1)C(=O)NNC(=S)NC(=O)c1ccco1 (stereo not given) 50.2%
CCOC(=O)CC1C(=O)NCCN1c1nc2c(C)cccn2c(=O)c1/C=C1\SC(=S)N(C(C)CC)C1=O (stereo not given) 265%
CCCCCCCCCCOC(=O)Cn1c(COc2cccc(OC)c2)[n+](C)c2ccccc21 116%
O=C(Cc1ccc(Cl)cc1)NC(=S)Nc1ccccc1O 35.4%
CCCCC(=O)OC1=CN(Cc2ccccc2)S(=O)(=O)c2ccccc21 43.4%

activation, inactive:
COc1ccc(CNC(=O)C2CC(c3ccc(C(F)(F)F)cc3)=NO2)cc1 (stereo not given) 16.3%
COc1ccc(C2=NOC(C(=O)NCc3ccco3)C2)cc1OC (stereo not given) 1.23%
Cc1ccc(N(CC(=O)NCc2ccc(Cl)cc2)S(=O)(=O)N(C)C)cc1 -0.642%
Cn1c(=O)c(C(=O)O)nn(-c2ccccc2)c1=O 1.73%
COc1cccc(NC(=O)CSC2=Nc3ccccc3C3=NC(CC(=O)NC4CCCCC4)C(=O)N23)c1 (stereo not given) 0.2%
CCCN(CCC)C(=O)C1CCCN(c2ncnc3c2nc2n3CCCCC2)C1 (stereo not given) -0.793%
COc1ccc(NC(=O)N2CCCn3nc(C)cc32)cc1OC -0.666%
COc1ccc(CNC(=O)CS(=O)Cc2nc(-c3cccc(C)c3)oc2C)cc1 (stereo not given) 3.98%
Cc1ccc(-c2nc(CS(=O)CC(=O)NC3CCCC3)c(C)o2)cc1 (stereo not given) -0.511%
Cc1ccc(-c2nnc(Nc3cccc(Br)c3)c3ccccc23)cc1S(=O)(=O)NCC1CCCO1 (stereo not given) 3.26%
Cc1cc(OCC(=O)N(C)c2c(N)n(Cc3ccccc3)c(=O)[nH]c2=O)c(C(C)C)cc1Cl -0.311%
Cc1nc2c(c(=O)n1Cc1ccco1)c1nc3ccccc3nc1n2Cc1ccccc1 0.836%
CCOCCCNC(=O)c1c(NC(=O)Cc2coc3ccc(C)cc23)sc2c1CCC2 6.68%
CCOC(=O)c1ccc(-c2ccc(/C=C(\C#N)C(=O)Nc3ccc(C)cc3)o2)cc1 6.86%
Cc1ccc2nc(/C(C#N)=C/c3ccccc3F)[nH]c2c1 -1.08%
O=C(Nc1c(C(=O)N2CCN(c3ccc(F)cc3)CC2)oc2ccccc12)c1ccco1 3.39%
COC(=O)c1cc(S(=O)(=O)N2CCN(c3cc(Cl)ccc3C)CC2)c[nH]1 6.55%
O=C(NC(=S)Nc1cc(C(F)(F)F)ccc1N1CCOCC1)c1ccc(-c2cccc(Cl)c2)o1 4.39%
CN=C1S/C(=C\c2ccc(Sc3ccc(Cl)cc3)o2)C(=O)N1C -0.0809%
CCc1ccc(/C=N/NC(=O)c2nnn(-c3nonc3N)c2CN2CCc3ccccc32)cc1 -0.149%
COCCNc1ncnc2c1c(-c1ccccc1)cn2-c1ccc(C)c(Cl)c1 2.02%
CCc1ccc(Nc2nn3c(=O)c4cc5c(cc4nc3s2)OCO5)cc1 0.763%
O=C(/C=C/c1ccc(F)cc1)NC(=S)NNC(=O)c1cccnc1 1.33%
COc1cccc(CNC(=O)CCc2nc(-c3ccc(C)cc3)no2)c1 3.85%
CCCCCOC(=O)c1ccc(N2C(=O)C3C4C=CC(C4)C3C2=O)cc1 (stereo not given) 19.5%
Cc1nnc(NC(=O)CSc2nc3c([nH]c4ccccc43)c(=O)n2-c2cccc(Cl)c2)s1 -0.131%
CCc1nc2c(cnn2-c2ccc(C)cc2)c(=O)n1-c1ccc(C)cc1 5.84%
Cc1ccc(Cl)cc1N1CCN(C(=O)c2cn(C)c3ccc(S(=O)(=O)N(C)C4CCCCC4)cc3c2=O)CC1 3.27%
Cc1cc(C(=O)NNC(=S)Nc2ccccc2C)cs1 2.41%
CCCS(=O)(=O)c1ncc(Cl)c(C(=O)Nc2scc(-c3ccccc3)c2C(=O)OCC)n1 5.24%
Cc1c(NC(=O)c2cc(-c3ccc(Cl)s3)nc3ccccc23)c(=O)n(-c2ccccc2)n1C 0.635%
CC1CCCN(c2cc3c(cc2F)c(=O)c(S(=O)(=O)c2cccc(Cl)c2)cn3Cc2ccccc2)C1 (stereo not given) -0.839%
COc1cc(CN(C(=O)c2ccccc2Br)c2ccccn2)cc(OC)c1OC -2.08%
CCOc1ccc(-n2c(SCC(=O)NCc3ccccc3)nc3n[nH]c(C)c3c2=N)cc1 1.25%
CCc1ccccc1NC(=O)Cn1c(=O)n(CC2CCC(C(=O)NCCc3ccccc3)CC2)c(=O)c2ccccc21 (stereo not given) -1.58%
CSc1nc(-c2ccc(F)cc2)nc2c1Cc1c(CO)cnc(C)c1O2 1.34%
CCn1c2ccccc2c2nnc(N3CCN(c4cc(C)ccc4C)CC3)nc21 -0.584%
O=C(C1CCC(Cn2c(=O)c3sccc3n(Cc3ccccc3F)c2=O)CC1)N1CCCCC1 (stereo not given) 1.57%
O=C(CCNS(=O)(=O)c1ccccc1)NCCSc1ccc(Br)cc1 11.3%
Cc1noc(C)c1-c1ccc2ncnc(NC(C)c3ccco3)c2c1 (stereo not given) -0.27%
CN(C)c1ccc(NC(=O)CSc2nc(-c3ccco3)cc(C(F)(F)F)n2)cc1 -0.482%
COC(=O)c1scc(-c2ccccc2)c1S(=O)(=O)Nc1ccccc1 3.73%
N#CN1CCC(NC(=O)c2ccc(F)cc2)CC1 3.29%
COC(=O)c1cc(S(=O)(=O)NC2CCN(Cc3ccccc3)CC2)cn1C 6.94%
CCC(=O)N1c2ccccc2CC1C(=O)N1CCN(c2cccc(OC)c2)CC1 (stereo not given) -0.217%
O=C(CSc1ncc(CO)n1Cc1ccc(F)cc1)NCc1ccco1 1.99%
Cc1ccc(CNS(=O)(=O)c2ccc(-c3cc(C(F)(F)F)on3)s2)cc1 0.651%
CCc1nn(CC(=O)N2CCN(c3cccc(C(F)(F)F)c3)CC2)c(=O)c2cc3occc3n12 -1.81%
COCCCNC(=O)c1ccc(NC(=O)c2nsc3ccccc23)cc1 -0.261%
O=C(NC(=S)Nc1ccc(Cl)cc1Cl)C1CC1 1.23%
COCCCNC(=S)N1CCN(c2nc(-c3cccc(OC)c3)cs2)CC1 6.03%
CCc1cccc(NC(=O)c2cc(-c3ccccc3)n[nH]2)c1 12.3%
CCOC(=O)c1c(NC(C)=O)c2c3c(sc2n1Cc1c(C)cc(C)cc1C)CCCC3 1.79%
COc1ccc(NC(=O)CN2CCCN(Cc3ccccc3)S2(=O)=O)cc1 -2.31%
CCn1c(CN2CCC(C)CC2)nc2cc(NC(=O)c3ccccc3[N+](=O)[O-])ccc21 0.209%
CCOc1ccccc1NC(=O)C1CCCN(S(=O)(=O)c2cn(C)cn2)C1 (stereo not given) -2.08%
CCOc1ccc(/C=C(\C#N)c2nc3ccccc3c(=O)[nH]2)cc1OC 3.27%
Cc1ccc(Nc2c(-c3ccc(C)cc3)nc3cnccn23)cc1 3.9%
Cc1cccc(NC(=O)c2ccc3nc(C(C)C)oc3c2)c1C 2.14%
Cn1c(=O)[nH]c(=O)c2c1nc(NCCc1ccccc1)n2Cc1ccc(F)cc1 -2.2%
CCc1ccc(NC(=O)Cn2nnc(C(=O)NCc3ccc4c(c3)OCO4)c2N)cc1 0.807%
COc1ccccc1NC(=O)C(=O)c1cc(C)n(-c2ccccc2F)c1C 1.84%
CCc1ccc(CNCc2c(C(=O)O)n(Cc3ccc(F)cc3Cl)c3cc(OC)ccc23)cc1 0.499%
Cc1ccc(O)c(NC(=O)CCS(=O)(=O)c2nc(-c3ccc4c(c3)OCO4)cc(C(F)(F)F)n2)c1 5.29%
CSC1=NCCN1C(=O)Cc1cccc2ccccc12 1.65%
CCc1nccn1S(=O)(=O)c1cc(Br)ccc1Br -0.03%
COc1cc(C(=O)NCC(c2ccc(Cl)cc2)N2CCOCC2)cc(OC)c1OC (stereo not given) -0.448%
CC(=O)Nc1cc(C(=O)NCc2ccc(F)cc2)ccc1Sc1ccc(F)cc1 -2.57%
CCCn1c(NCc2ccc(N(CC)CC)cc2)nc2ccccc21 15.4%
Cc1ccc2c(=O)oc(N(C)C)nc2c1 1.52%
CCc1ccc(NC(=O)c2cc(S(=O)(=O)N3CCCC(C)C3)cn2C)cc1 (stereo not given) 3.74%
